{
  "source": "PubChem BioAssay (EPA / NIEHS)",
  "key": {"[1]": {"test": "STM_H9_OrnithineISnorm_perc: Stemina devTOX quickPredict H9 human embryonic stem cell (hESC)-based Assay for Ornithine (ORN) Metabolite Biomarker, Normalized (AID 2283712; active = hit-call score of the fitted dose curve at least 0.9, where 1 is the maximum; inactive = score below 0.9;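 also: ornithine released into spent medium during last day measured by mass spectrometry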)", "in_short": "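Undifferentiated H9 hESCs exposed 72 h with daily media and compound renewal; final 24-h conditioned medium analysed by UPLC-HRMS. Ornithine peak area normalised to spiked C13 standard and to median 0.1% DMSO control; viability by CellTiter-Fluor.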"}, "[2]": {"test": "STM_H9_CystineISnorm_perc: Stemina devTOX quickPredict H9 human embryonic stem cell (hESC)-based Assay for Cystine (CYSS) Metabolite Biomarker, Normalized (AID 2283713; active = hit-call score of the fitted dose curve at least 0.9, where 1 is the maximum; inactive = score below 0.9)", "in_short": "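Undifferentiated H9 hESCs exposed 72 h, compound and media replaced every 24 h; final 24-h media analysed by UPLC-HRMS. Cystine normalized to C13 spike-in standard and median 0.1% DMSO control.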"}, "[3]": {"test_system": "Thyroperoxidase (TPO), gene 54314", "test": "CCTE_Simmons_AUR_rTPO: CCTE's Amplex UltraRed Assay for Thyroperoxidase (TPO) Inhibition, Simmons Lab (AID 2283662);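 as to AC50: potency for loss of signal meaning inhibition of peroxidase activity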", "in_short": "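Cell-free peroxidase activity assay using rat thyroid gland microsomes with excess H2O2 (300 uM) and 25 uM Amplex UltraRed. Compounds tested from 5 nM to 87.5 uM; fluorescence measured after 30 min at 37C, analysed relative to DMSO baseline.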"}, "[4]": {"test": "CCTE_Simmons_CellTiterGLO_HEK293T: Viability Assessment in CCTE's Assays for Thyroperoxidase (TPO) Inhibition, Simmons Lab (AID 2283665);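 as to AC50: cells exposed to compound for 24 h before readout; actives reduce ATP signal below DMSO vehicle meaning cytotoxicity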", "in_short": "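HEK293T cells in DMEM with 1% FBS, dosed 24 h at 37C with 8 concentrations, 5 nM–87.5 uM final, 0.5% DMSO. ATP measured by CellTiter Glo luminescence; loss of signal vs DMSO, three biological replicates.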"}, "[5]": {"test": "STM_H9_OrnCyssISnorm_ratio: Stemina devTOX quickPredict H9 human embryonic stem cell (hESC)-based Assay for Ornithine (ORN):Cystine (CYSS) Ratio (AID 2283714)", "in_short": "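Undifferentiated H9 hESCs exposed 72 h, media and compound replaced every 24 h; final 24-h conditioned media deproteinized and analysed by UPLC-HRMS against C13 spike-ins. Value is the internal-standard-normalized ORN/CYSS ratio versus 0.1% DMSO.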"}, "[6]": {"test": "Tanguay_ZF_120hpf_CIRC_legacy: (Legacy) Oregon State University Tanguay Lab 120 Hour Post-fertilization zebrafish Assay for Circulatory Malformation (AID 2283651)", "in_short": "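Dechorionated wild-type 5D zebrafish embryos, one per well, statically exposed from 6 to 120 hpf at 28C with 0.64% DMSO; circulatory malformation scored present/absent by brightfield microscopy at 120 hpf, dead embryos excluded.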"}, "[7]": {"test": "Tanguay_ZF_120hpf_SWIM_legacy: (Legacy) Oregon State University Tanguay Lab 120 Hour Post-fertilization zebrafish Assay for Swim Bladder Malformation (AID 2283654);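 also: swim bladder malformation in each larva scored yes or no under brightfield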", "in_short": "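Dechorionated wild-type Tropical 5D zebrafish embryos, one per well from 6 hpf, were statically exposed at 28C until 120 hpf in 0.64% DMSO. Swim bladder malformation scored as present/absent by brightfield microscopy; not scored in dead larvae.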"}, "[8]": {"test": "Tanguay_ZF_120hpf_TRUN_legacy: (Legacy) Oregon State University Tanguay Lab 120 Hour Post-fertilization zebrafish Assay for Truncated Body (AID 2283655)", "in_short": "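Binary presence/absence of truncated body is recorded at 120 hpf by brightfield, with non-mortality endpoints skipped after death. Exposure is static from 6 hpf in sealed dark plates at 28C, using dechorionated wild-type zebrafish, 0.64% DMSO.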"}, "[9]": {"test": "Tanguay_ZF_120hpf_NC_legacy: (Legacy) Oregon State University Tanguay Lab 120 Hour Post-fertilization zebrafish Assay for Notochord and Tail Malformation (AID 2283656)", "in_short": "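Dechorionated Tropical 5D wild-type zebrafish embryos, one per well from 6 hpf, statically exposed to 120 hpf at 28C in 0.64% DMSO final. Notochord distortion scored present/absent by brightfield; dead embryos excluded.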"}, "[10]": {"test": "Tanguay_ZF_120hpf_TR_legacy: (Legacy) Oregon State University Tanguay Lab 120 Hour Post-fertilization zebrafish Assay for Touch Response (AID 2283667)", "in_short": "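Tropical 5D wild-type zebrafish embryos statically exposed to 120 hpf at 28°C, sealed and dark-covered, 0.64% DMSO final; touch response scored as present/absent by brightfield microscopy at 120 hpf. Trimethyltin chloride 5 uM positive control; dead embryos not scored.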"}},
  "note": "Results filed as inconclusive are left out. Calls of active or inactive are those of the source. The calls were made as follows, unless noted: active = hit-call score of the fitted dose curve at least 0.9, where 1 is the maximum; inconclusive = response in the unintended direction; inactive = score below 0.9.",
  "data": [
    {"smiles": "CC1(C)[C@@H]2CC[C@@]1(C)C(=O)C2", "values": [
      {"measurement": "outcome", "setting": "[1]", "value": "inactive"},
      {"measurement": "outcome", "setting": "[2]", "value": "inactive"}
    ]},
    {"smiles": "CN(C)c1ccc2nc3ccc(=[N+](C)C)cc-3sc2c1", "values": [
      {"measurement": "AC50", "setting": "[3]", "value": "34 µM (active)"},
      {"measurement": "AC50", "setting": "[4]", "value": "13.7 µM (active)"},
      {"measurement": "AC50", "setting": "[5]", "value": "2.34 µM (active)"}
    ]},
    {"smiles": "CCc1occc(=O)c1O", "values": [
      {"measurement": "AC50", "setting": "[3]", "value": "31 µM (active)"}
    ]},
    {"smiles": "CC1=NN(c2ccc(S(=O)(=O)O)cc2)C(=O)C1N=Nc1ccccc1", "note": "(stereo unspecified)", "values": [
      {"measurement": "outcome", "setting": "[3]", "value": "inactive"},
      {"measurement": "outcome", "setting": "[4]", "value": "inactive"}
    ]},
    {"smiles": "COC(=O)C=Cc1ccccc1", "values": [
      {"measurement": "outcome", "setting": "[5]", "value": "inactive"}
    ]},
    {"smiles": "Oc1ccccc1Cc1ccccc1O", "values": [
      {"measurement": "AC50", "setting": "[5]", "value": "60.6 µM (active)"}
    ]},
    {"smiles": "CCCCCCOc1ccc(N)cc1", "values": [
      {"measurement": "AC50", "setting": "[3]", "value": "0.494 µM (active)"}
    ]},
    {"smiles": "CCCCCCCCCC[N+](C)(CCCCCCCCCC)CCC[Si](OC)(OC)OC", "values": [
      {"measurement": "AC50", "setting": "[3]", "value": "48.9 µM (active)"},
      {"measurement": "AC50", "setting": "[4]", "value": "16 µM (active)"}
    ]},
    {"smiles": "COc1ccc(-c2coc3cc(O)cc(O)c3c2=O)cc1", "values": [
      {"measurement": "AC50", "setting": "[3]", "value": "21.4 µM (active)"},
      {"measurement": "AC50", "setting": "[4]", "value": "86.5 µM (active)"}
    ]},
    {"smiles": "CCCCC/C=C\\C/C=C\\CCCCCCCC(=O)O", "values": [
      {"measurement": "AC50", "setting": "[3]", "value": "43.8 µM (active)"},
      {"measurement": "AC50", "setting": "[4]", "value": "86.4 µM (active)"}
    ]},
    {"smiles": "c1ccc(Nc2cccc3ccccc23)cc1", "values": [
      {"measurement": "AC50", "setting": "[3]", "value": "5.32 µM (active)"},
      {"measurement": "AC50", "setting": "[4]", "value": "28.4 µM (active)"}
    ]},
    {"smiles": "O=C(O)c1cc(O)c2ccccc2c1O", "values": [
      {"measurement": "AC50", "setting": "[3]", "value": "30.7 µM (active)"},
      {"measurement": "AC50", "setting": "[4]", "value": "28.6 µM (active)"}
    ]},
    {"smiles": "C1CNCCN1", "values": [
      {"measurement": "outcome", "setting": "[6]", "value": "inactive"},
      {"measurement": "outcome", "setting": "[7]", "value": "inactive"},
      {"measurement": "outcome", "setting": "[8]", "value": "inactive"},
      {"measurement": "outcome", "setting": "[9]", "value": "inactive"},
      {"measurement": "outcome", "setting": "[10]", "value": "inactive"}
    ]},
    {"smiles": "N#Cc1ccc(C(c2ccc(C#N)cc2)n2cncn2)cc1", "values": [
      {"measurement": "outcome", "setting": "[3]", "value": "inactive"}
    ]},
    {"smiles": "Cc1ccc([N+](=O)[O-])cc1N", "values": [
      {"measurement": "outcome", "setting": "[6]", "value": "inactive"},
      {"measurement": "outcome", "setting": "[7]", "value": "inactive"},
      {"measurement": "outcome", "setting": "[8]", "value": "inactive"},
      {"measurement": "outcome", "setting": "[9]", "value": "inactive"},
      {"measurement": "outcome", "setting": "[10]", "value": "inactive"}
    ]},
    {"smiles": "CCCCC1C(=O)N(c2ccccc2)N(c2ccccc2)C1=O", "values": [
      {"measurement": "AC50", "setting": "[3]", "value": "39.6 µM (active)"},
      {"measurement": "outcome", "setting": "[4]", "value": "inactive"},
      {"measurement": "outcome", "setting": "[5]", "value": "inactive"}
    ]},
    {"smiles": "CCCCCCCCCCCCc1ccc(O)cc1", "values": [
      {"measurement": "AC50", "setting": "[3]", "value": "26.2 µM (active)"},
      {"measurement": "AC50", "setting": "[4]", "value": "11.4 µM (active)"}
    ]},
    {"smiles": "O=c1c(O)c(-c2ccc(O)cc2O)oc2cc(O)cc(O)c12", "values": [
      {"measurement": "AC50", "setting": "[3]", "value": "0.337 µM (active)"},
      {"measurement": "outcome", "setting": "[4]", "value": "inactive"}
    ]},
    {"smiles": "COC(=O)c1ccccc1C", "values": [
      {"measurement": "outcome", "setting": "[3]", "value": "inactive"},
      {"measurement": "outcome", "setting": "[4]", "value": "inactive"}
    ]},
    {"smiles": "C/C=C/C=C/CCCCCCCO", "values": [
      {"measurement": "AC50", "setting": "[3]", "value": "25.8 µM (active)"},
      {"measurement": "AC50", "setting": "[4]", "value": "87.2 µM (active)"}
    ]},
    {"smiles": "CCCCCCCOC(=O)c1ccc(O)cc1", "values": [
      {"measurement": "AC50", "setting": "[3]", "value": "52.6 µM (active)"},
      {"measurement": "AC50", "setting": "[4]", "value": "35.7 µM (active)"}
    ]},
    {"smiles": "COc1ccc(C(=O)c2ccccc2)c(O)c1", "values": [
      {"measurement": "outcome", "setting": "[3]", "value": "inactive"},
      {"measurement": "outcome", "setting": "[4]", "value": "inactive"},
      {"measurement": "outcome", "setting": "[5]", "value": "inactive"}
    ]},
    {"smiles": "Nc1ccc(C(=O)O)cc1", "values": [
      {"measurement": "outcome", "setting": "[6]", "value": "inactive"},
      {"measurement": "outcome", "setting": "[7]", "value": "inactive"},
      {"measurement": "outcome", "setting": "[8]", "value": "inactive"},
      {"measurement": "outcome", "setting": "[9]", "value": "inactive"},
      {"measurement": "AC50", "setting": "[3]", "value": "3.19 µM (active)"},
      {"measurement": "outcome", "setting": "[10]", "value": "inactive"}
    ]},
    {"smiles": "CC(CCC(=O)O)(c1ccc(O)cc1)c1ccc(O)cc1", "values": [
      {"measurement": "AC50", "setting": "[3]", "value": "18.3 µM (active)"},
      {"measurement": "outcome", "setting": "[5]", "value": "inactive"}
    ]},
    {"smiles": "O=S(=O)(O)c1ccc(N=Nc2c(O)ccc3ccccc23)cc1", "values": [
      {"measurement": "outcome", "setting": "[3]", "value": "inactive"},
      {"measurement": "AC50", "setting": "[4]", "value": "18.1 µM (active)"}
    ]},
    {"smiles": "CC(C)c1ccc(O)c(C(C)C)c1", "values": [
      {"measurement": "AC50", "setting": "[3]", "value": "29.7 µM (active)"},
      {"measurement": "AC50", "setting": "[4]", "value": "28.4 µM (active)"}
    ]},
    {"smiles": "CC(C)(c1ccccc1)c1ccc(Nc2ccc(C(C)(C)c3ccccc3)cc2)cc1", "values": [
      {"measurement": "AC50", "setting": "[3]", "value": "33.8 µM (active)"}
    ]}
  ]
}
